Shiga toxin inh = blocks Shiga toxin action in Vero cells | Vero cells, Shiga toxin protein synthesis inhibition reporter | inhibition, % at 38.7 µM | hit rate 9.2% among 290,000 | AID 2315; in the data active = inhibition mostly above about 28%, no sharp cut-off; inactive = mostly below about 43%; note: 0% is about no effect
NS1 function inh = blocks influenza NS1 protein function. Potency, µM (doses to about 46.1 µM), without a hit: top-dose activity, positive = more growth. hit rate 0.4% among 270,000; calls by dose curve; note: potency is the fitted concentration of half-maximal effect; actives are rising curves; nearly all actives have a fitted effect of over 50% in size
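Read-out: OD600 growth recovery of NS1-expressing budding yeast. Cells grown overnight at 30C in -URA glucose medium, washed, resuspended and diluted 1:100 in 2% galactose assay medium, pH 6.0. Same strain lacking NS1 served as positive control.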
Pf growth 96h = P. falciparum growth inhibition at 96 hours; Potency, µM (highest dose often 28.7 µM), for the others: top-dose activity change, negative = inhibition, hits mostly inhibitors; hit rate 6.9% among 320,000; P. falciparum luciferase reporter growth, 96 h; AID 504834; note: potency is the fitted concentration of half-maximal effect; % is set by controls: 0 for no effect and ±100 for the full control effect
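Two-generation exposure (96 h) targets delayed-death phenotype. Reporter parasites carrying integrated firefly luciferase, in red cells at 2% hematocrit and 0.05% parasitemia final, kept at 37 C, 5% CO2; luminescence loss indicates inhibition.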
Pf growth 48h = inhibits P. falciparum growth in the first generation, 48 h; P. falciparum luciferase growth in erythrocytes, 48 h; Potency, µM (top dose mostly 28.7 µM), inactives show at the highest dose activity change, negative = inhibition, hits mostly inhibitors; hit rate 5.9% among 310,000; AID 504832; note: potency is the fitted concentration of half-maximal effect; % is set by controls: 0 for no effect and ±100 for the full control effect
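Read-out is firefly luciferase luminescence from an integrated reporter in P. falciparum, so falling signal marks reduced parasite growth. Infected erythrocytes were at 2% hematocrit and 0.1% parasitemia (final) in Albumax-supplemented RPMI 1640.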
CHX counter = counter-screen hit for Shiga toxin inhibitors, cycloheximide. cell reporter, cycloheximide protein synthesis inhibition counterscreen. max response, %. hit rate 12% among 300,000; in the data active = max response mostly above about 13%, no sharp cut-off; inactive = mostly below about 14%; note: read at 38.3 µM for the half of the compounds with a filed dose; 0% is about no effect
Numbers without * were called inactive; [ ] = remark or other dose. Hits are enriched below; roughly 21% of the tested compounds scored in any of these assays. Unless noted, calls come from the whole dose curve; as a rule, active = well fitted inhibition curve with a large enough effect; inconclusive = small, poorly fitted or top-dose-only effect, or another doubt; inactive = no such curve, though single readings can be large or run the other way.

How did Cc1c(C)n(Cc2ccccc2)c2ccc(C(=O)OCCN(C)C)cc12 do in these assays?
Shiga toxin inh: 67.6; NS1 function inh: 0.7%; Pf growth 96h: inconclusive; Pf growth 48h: -5.1%; CHX counter: 29.1*

How did C=CCn1c(SCC(=O)c2[nH]c(C)c(C(C)=O)c2C)nnc1-c1ccncc1 do in these assays?
Shiga toxin inh: -4.7; NS1 function inh: 9.5%; Pf growth 48h: 18.7%; CHX counter: 3.8

How did Cc1ccsc1/C=N/NC(=O)CC(=O)NCC(C)C do in these assays?
Shiga toxin inh: -11.1; Pf growth 96h: -18.8%; Pf growth 48h: 33.3%; CHX counter: -3.2

Results for CC(C)(C)c1ccc(C(=O)NC(=S)Nc2nc3c(s2)CCCC3)cc1 ?
Shiga toxin inh: 112.8*; NS1 function inh: 4.5%; Pf growth 96h: 86.4%; Pf growth 48h: 135.6%; CHX counter: 69.1*

How did C=CCN1C(=O)C(C)NC1=S (centres undefined) do in these assays?
Shiga toxin inh: 6.7; NS1 function inh: 5.1%; Pf growth 96h: 6.3%; Pf growth 48h: 25.2%; CHX counter: -0.6

How did Cc1ccc(-c2nc3cccnc3s2)cc1NS(=O)(=O)c1cccs1 do in these assays?
Shiga toxin inh: 38.3*; NS1 function inh: -18.0%; Pf growth 96h: 14.8%; Pf growth 48h: 36.1%; CHX counter: 19.4*

Results for CCOC(=O)C1=NN(c2ccccc2)C2(S1)SC(C(C)=O)=C(C)N2c1ccccc1 (centres undefined) ?
Shiga toxin inh: -11.8; NS1 function inh: -4.3%; Pf growth 48h: 0.0%; CHX counter: 8.9

What do the screens show for `Cc1ccc(Cn2nnc3c(=O)[nH]c(C4CCN(S(=O)(=O)c5ccc(S(=O)(=O)NC6CC6)cc5)CC4)nc32)cc1`?
Shiga toxin inh: -7.0; NS1 function inh: inconclusive; Pf growth 96h: 1.47µM*; Pf growth 48h: inconclusive; CHX counter: -6.2

How did COc1ccc(CCNC(=O)c2cccc(Br)c2)cc1OC do in these assays?
Shiga toxin inh: -11.6; NS1 function inh: 0.4%; Pf growth 96h: -18.1%; Pf growth 48h: 14.6%; CHX counter: -1.3

Results for Cn1c(O)c(N=Nc2ccccc2)c2ccccc21 ?
Shiga toxin inh: 19.6; NS1 function inh: -8.9%; Pf growth 96h: 42.3%; Pf growth 48h: -28.6%[0.00184 µM]; CHX counter: 17.3

How did O=[N+]([O-])c1cc(-c2cnc3ccccc3n2)ccc1Cl do in these assays?
Shiga toxin inh: 16.8; NS1 function inh: -3.2%; Pf growth 96h: 41.7%; Pf growth 48h: 12.8%; CHX counter: 13.7

Results for CCN(CCn1cccn1)C(=O)c1cc(COc2c(F)cccc2F)on1 ?
Shiga toxin inh: 11.1; NS1 function inh: -2.8%; Pf growth 96h: inconclusive; Pf growth 48h: 12.5%; CHX counter: 1.1

Results for COc1ccc(C(CNC(=O)c2oc3ccccc3c2C)N2CCCC2)cc1 (centres undefined) ?
Pf growth 96h: 9.28µM*; Pf growth 48h: 9.28µM*

Results for Fc1ccc(Oc2cnc3ccccc3n2)cc1 ?
Shiga toxin inh: 39.2*; Pf growth 96h: -12.6%; Pf growth 48h: 22.4%; CHX counter: 22.3

How did CCOC(=O)c1[nH]c(C)c(CCC(=O)O)c1C do in these assays?
Shiga toxin inh: -22.4; NS1 function inh: 9.5%; Pf growth 96h: -28.3%; Pf growth 48h: 15.5%; CHX counter: 0.7

What do the screens show for `CC(=O)c1c(N2CCN(Cc3ccccc3)CC2)[nH]c(-c2ccccc2)nc1=S`?
Shiga toxin inh: -9.3; NS1 function inh: -0.4%; Pf growth 96h: -100.9%; Pf growth 48h: 4.65µM*; CHX counter: -3.9

How did COc1ccc(CN2CCNC(=O)C2CC(=O)NCc2cnn(C)c2)cc1OC (centres undefined) do in these assays?
Shiga toxin inh: -4.3; NS1 function inh: 5.9%; Pf growth 96h: inconclusive; Pf growth 48h: 37.9%; CHX counter: 1.1

Screening data from PubChem BioAssay.
